Rows were chosen to be rich in hits. Some 12% of all compounds tested hit in one or more screens of this group.
PI5P4Ka inh: blocks human PI5P4K alpha kinase activity; AID 652105; max response, %; P48426; actives 1.2% (n = 330,000); PI5P4Kalpha enzyme, ADP-Glo luminescence, 60 min; stronger effect = lower value; active = max response of -50% or lower; inconclusive = between -30% and -50%; inactive = -30% or higher; note: value at the top dose of about 77 µM; % is set by controls: 0 for no effect and ±100 for the full control effect
Target sequence (P48426 whole entry, looked up): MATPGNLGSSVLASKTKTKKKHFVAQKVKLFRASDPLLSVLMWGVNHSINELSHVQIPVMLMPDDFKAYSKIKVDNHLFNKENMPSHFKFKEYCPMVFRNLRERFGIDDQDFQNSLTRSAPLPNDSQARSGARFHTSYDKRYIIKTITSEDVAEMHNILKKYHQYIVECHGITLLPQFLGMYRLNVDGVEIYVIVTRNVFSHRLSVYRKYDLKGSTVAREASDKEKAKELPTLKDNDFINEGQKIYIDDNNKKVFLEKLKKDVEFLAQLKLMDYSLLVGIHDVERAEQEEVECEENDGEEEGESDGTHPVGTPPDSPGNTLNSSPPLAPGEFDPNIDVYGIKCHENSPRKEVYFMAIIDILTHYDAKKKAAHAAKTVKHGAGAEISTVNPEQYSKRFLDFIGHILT
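Quantitative HTS of the MLSMR library against PI5P4Kalpha with substrate. ATP added last at 5 microM final; room temperature, 60 minutes. Remaining ATP depleted, ADP converted and read as luminescence.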
HP1b chromo inh: HP1-beta chromodomain-methylated histone interaction inhibition; Potency, µM (titrated, usually from 114 µM), for the others: at the top dose activity change, negative = inhibition, most hits filed as inhibitors; P83916; AlphaScreen HP1-beta / biotin-H3K9me3 peptide binding; actives 0.56% (n = 390,000); AID 540317; note: potency is the fitted concentration of half-maximal effect; nearly all actives have a fitted effect of over 70% in size
Target sequence (P83916 whole entry, looked up): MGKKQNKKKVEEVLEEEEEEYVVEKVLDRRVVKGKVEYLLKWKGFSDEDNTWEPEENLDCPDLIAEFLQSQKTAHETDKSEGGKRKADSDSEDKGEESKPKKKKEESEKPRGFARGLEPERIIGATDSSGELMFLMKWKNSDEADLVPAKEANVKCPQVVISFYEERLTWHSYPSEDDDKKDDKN
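HP1-beta protein (50 nM final) preincubated 30 min at room temperature with biotinylated H3(1-18)K9me3 peptide (50 nM) in PBS pH 7.4, 0.01% Tween-20, then compound added for 30 min. AlphaScreen streptavidin donor/nickel chelate acceptor beads (10 ug/mL final), 30 min dark, luminescence read.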
G9a block: blocks human histone lysine methyltransferase G9a; actives 8.8% (n = 350,000); G9a H3K9 monomethylation, AlphaScreen, 2 h; Potency, µM (titrated, usually from 102 µM), for inactives: at the highest dose activity, negative = inhibition, actives largely listed as inhibitors; note: potency is the fitted concentration of half-maximal effect; % is set by controls: 0 for no effect and ±100 for the full control effect; nearly all actives have a fitted effect of over 75% in size
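Quantitative HTS format: methyltransferase activity on a biotin-tagged H3K9 peptide is measured by AlphaScreen, using a rabbit anti-monomethyl-H3K9 antibody with streptavidin donor and anti-IgG acceptor beads. Final levels are 20 nM enzyme, 500 nM peptide, 20 uM SAM; 2 h RT.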
PLK1 PBD block: inhibitors of human PLK1 polo-box domain binding | Potency, µM, for the others: max response, negative = inhibition, hits mostly inhibitors | AID 720504 | actives 2.8% (n = 360,000) | Plk1 PBD binding of FITC phosphopeptide, fluorescence polarization | P53350; note: potency is the fitted concentration of half-maximal effect; series mostly up to about 57 µM; % is set by controls: 0 for no effect and ±100 for the full control effect; nearly all actives have a fitted effect of over 65% in size
JMJD2A Tudor: blocks the human JMJD2A Tudor domain; O75164; AlphaScreen JMJD2A-Tudor / H3K4me3 peptide binding; Potency, µM (highest dose often 114 µM), inactives show at the highest dose activity change, negative = inhibition, usual class: inhibitors; actives 4.4% (n = 390,000); AID 504339; note: potency is the fitted concentration of half-maximal effect; % is set by controls: 0 for no effect and ±100 for the full control effect; nearly all actives have a fitted effect of over 50% in size
BAZ2B inh: blocks human BAZ2B; Q9UIF8; AlphaScreen BAZ2B-H3K14Ac peptide displacement; Potency, µM (doses to about 114 µM), inactives show top-dose activity change, negative = inhibition, usual class: inhibitors; actives 4.4% (n = 360,000); note: potency is the fitted concentration of half-maximal effect; % is set by controls: 0 for no effect and ±100 for the full control effect; nearly all actives have a fitted effect of over 60% in size
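BAZ2B 50 nM plus b-H3(5-23)K14Ac 50 nM, PBS pH 7.4/0.01% Tween-20, 30 min RT; compound added (max 110 uM), 30 min RT; streptavidin donor/Ni-chelate acceptor beads 10 ug/mL final, 20 min dark; AlphaScreen read.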
An asterisk follows results filed as active; ? = inconclusive; / = not tested or not shown; ! = a repeat was not active; [ ] = dose if it differs, or a comment. Unless noted, calls come from the whole dose curve; as a rule, active = well fitted curve in the direction sought with a large enough effect; inconclusive = small, poorly fitted or top-dose-only effect, or another doubt; inactive = no such curve, though single readings can be large; an effect the other way counts as inactive or inconclusive.

SMILES	PI5P4Ka inh	HP1b chromo inh	G9a block	PLK1 PBD block	JMJD2A Tudor	BAZ2B inh
COc1ccc2nc(NC3=NCCC3)sc2c1	1.2	-2.1%	33.4%[59 µM]	-8.7%	-23.7%	-25.0%
Cc1ccnc(NC(=S)NC(=O)c2cncc(Br)c2)c1	-2.3	23.6%	0.631µM*	0.5%	2.8%	-38.9%
CC(=O)c1cccc(NC(=O)C2C3C=CC(C3=C(c3ccccc3)c3ccccc3)C2C(=O)O)c1 (stereo not drawn)	-1.2	6.3%	50.1µM*	33.6µM*	?	?
COc1cc(CNCc2cc(OC)c(OC)c(OC)c2)cc(OC)c1	-1.4	?	/	-0.2%	20µM*	?
CCN1CCN(S(=O)(=O)c2ccc(Cl)c(C(=O)NC(C)c3ccccc3Cl)c2)CC1 (stereo not drawn)	2.1	22.7%	-46.8%	-3.1%	-4.1%	-7.3%
COc1ccc(CNc2nc3c(-c4ccc(C)cc4)nnn3c3ccccc23)cc1	/	38.5%	-28.8%[59 µM]	/	-1.7%	-1.6%
C[C@@H](C(=O)N[C@@H](Cc1c[nH]c2ccccc12)C(=O)O)n1nnc2ccccc2c1=O	-9.2	8.9%	11.9%[12.7 µM]	29.9µM*	?	-7.9%
COc1cc2c(cc1OC)CN(c1ccc([N+](=O)[O-])cc1Cl)CC2	1.2	-23.0%	?	-0.3%	?	?
COc1ccc(CCNC(=O)Cc2c(C)c3c(cc(C)c4c(C)coc43)oc2=O)cc1	/	36.1%	9.7%[59 µM]	/	-6.9%	-2.6%
CCc1ccc2nc(N(CCCN(C)C)C(=O)c3ccc(S(=O)(=O)N(C)C4CCCCC4)cc3)sc2c1	3.2	14.3%	?	-4.2%	?	?
C[n+]1c(/C=C/c2ccc3c(c2)OCO3)ccc2ccccc21	-3.5	-13.1%	?	-20.6%	?	?
Cc1cccc(NC(=O)CC2SC(=O)N(c3ccccc3)C2=O)c1 (stereo not drawn)	-11.2	-9.5%	?	15µM*	-35.1%	-36.8%
Cn1c(=O)n(C)c2cc([N+](=O)[O-])c(N3CCN(C(=O)c4cccc(Cl)c4)CC3)cc21	3.3	1.0%	19.1%[59 µM]	-1.9%	-23.4%[57.1 µM]	56.2µM*
CCC(C)C(NC(=O)c1ccccc1NC(=O)c1ccccc1)C(=O)O (stereo not drawn)	-13.2	0.5%	-18.7%	26.7µM*	-6.6%[11.4 µM]	-12.0%
O=C(Nc1cnc(N2CCC(N3CCCCC3)CC2)c(C(=O)O)c1)c1ccc(Br)cc1	/	-3.4%	?	/	79.4µM*	?
COC(=O)/C=C1\S/C(=N/N=C/c2ccccc2)NC1=O	-0.7	12.9%	?	-16.1%	-21.5%	-0.4%
FC(F)(F)c1ccccc1-c1nccc(-n2ccnc2)n1	/	/	-10.1%[0.501 µM]	/	/	/
Cc1nn(CCc2nc(-c3ccco3)cs2)c2[nH]c(=O)cc(C(F)(F)F)c12	/	?	?	10.6µM*	79.4µM*	?
O=C1/C(=C\c2ccco2)SC(=S)N1c1ccccc1	-20.1	?	50.1µM*	-10.3%	-23.5%	?
Nc1nnc(-c2cccc(F)c2)s1	-0.3	-24.0%	-27.3%	?	-16.9%	-11.4%
COc1ccc(-n2c(=O)c3ccccc3c3ccccc3c2=O)cc1	2.7	34.7%	10µM*	-14.9%	4.8%	-30.0%
Cc1cccc(Cn2c(=O)n(-c3cc(C)cc(C)c3)c(=O)c3oc4ccccc4c32)c1	/	42.3%	-6.7%[59 µM]	/	-1.8%	-18.9%
CC(=O)c1ccc(NC(=O)COC(=O)c2ccccc2N=Nc2ccc(N(C)C)cc2)cc1	7.3	31.6µM*	12.6µM*	-0.5%	12.6µM*	5.01µM*
COc1cc(C2C(=O)N(C3CCC(C)CC3)CC(=O)N2CCc2ccc(Cl)cc2)ccc1OC(C)C (stereo not drawn)	/	57.4%	11.9%[59 µM]	/	-11.0%	-1.7%
O=C(NCCCc1ccncc1)C1CCC(=O)N(Cc2cccc(F)c2)C1 (stereo not drawn)	-10.8	9.3%	10.6%	29.9µM*	-20.3%	-1.7%
SMILES	PI5P4Ka inh	HP1b chromo inh	G9a block	PLK1 PBD block	JMJD2A Tudor	BAZ2B inh
Cc1cc(C(=O)N/N=C/c2c(CO)cnc(C)c2O)c2ccccc2n1	-2.6	37.6%	70.9%	-1.0%	50.1µM*	25.1µM*
CCc1cc2c(=O)c(-c3nc4ccccc4[nH]3)coc2c(CN2CCCCC2)c1O	-4.4	61.9%	?	-6.8%	-21.6%	79.4µM*
CCOc1ccc(CN2CCNC(=O)C2CC(=O)NCc2cc(C)n(C)n2)cc1 (stereo not drawn)	0.0	57.9%	39.8µM*	1.9%	-17.2%	-22.7%
CCOC(=O)c1c(NC(=O)C(C)Sc2cccc[n+]2[O-])sc2c1CCN(Cc1ccccc1)C2 (stereo not drawn)	-0.3	-9.9%	8.91µM*	15.2%	?	-9.8%
CC(OCc1ccccc1)C(NC(=O)OC(C)(C)C)C(=O)NC1COC2CC(n3cc(F)c(=O)[nH]c3=O)OC12 (stereo not drawn)	/	30.6%	/	/	-6.9%	/
O=C(NC(=S)N(CC1CCC1)CC1CCCO1)c1cccc([N+](=O)[O-])c1 (stereo not drawn)	0.5	-4.2%	50.1µM*	-24.6%	-35.0%	?
O=c1c2cc(N3CCOCC3)ccc2[nH]c(=S)n1Cc1ccccn1	/	40.3%	?	-9.7%	28.2µM*	-35.3%
COC(=O)c1sc(NC(=O)COc2ccccc2)nc1C	-15.5	29.5%	-6.2%	-13.0%	-10.5%	-7.4%
CCOc1ccc(C(=O)NC(=S)Nc2cccnc2)cc1	3.6	20.0%	?	-7.3%	-7.0%	-14.4%
CCc1nn(CC(=O)NC2CC2)c(=O)c2cc3ccccc3n12	/	64.2%	25.7%[59 µM]	/	0.4%	26.6%
COc1ccccc1CNC(=O)C(=O)Nc1ccc(C(=O)N2CCC(C)CC2)cc1	-7.1	18.5%	15.0%	3.6%	-9.0%	-18.6%
CCOC(=O)C1CCN(C(=O)c2nn(-c3ccc(C)cc3)c(=O)c3c2c2ccccc2n3C)CC1	/	21.5%	0.9%[59 µM]	/	-4.0%	/
Oc1ccc(C=NN=Cc2ccco2)c(O)c1	-8.4	20.0%	/	-11.8%	-23.6%	/
N#CC(c1ccc(Cl)cc1)c1ccc2c(C(F)(F)F)cc(C(F)(F)F)nc2n1 (stereo not drawn)	-10.7	8.91µM*	11.2µM*	-13.7%	50.1µM*	31.6µM*
COc1ccc(N2CCN(S(=O)(=O)c3ccc(OC)c(C(=O)N4CCOCC4)c3)CC2)cc1	-5.1	4.0%	44.7µM*	0.6%	-10.2%	-21.5%
Cc1csc(NC(=O)CSc2nc3ccccc3c3c2CCCC3)n1	5.8	-9.3%	28.2µM*	-0.1%	-31.2%	-10.6%
COc1ccc(-c2nn3c(COc4ccccc4)nnc3s2)cc1OC	-0.8	-5.5%	?	?	7.2%	-2.4%
Fc1ccc(Nc2nc(-c3ccoc3)nc3ccccc23)cc1	/	/	12.2%[0.501 µM]	/	/	/
O=C(NNS(=O)(=O)c1ccc(Br)cc1)c1ccncc1	/	4.9%	38.7%[0.501 µM]	-3.8%	?	-28.2%
CCc1cccc2c1NC(=O)C21N2CCCC2C(C(=O)c2ccc3ccccc3c2)C12C(=O)Nc1ccccc12 (stereo not drawn)	-20.1	?	?	-19.4%	?	?
Cc1csc(NC(=O)CSc2ncnc3ccccc23)n1	1.9	25.0%	91.2%	-2.3%	-16.9%	7.8%

Source: PubChem
